PubChem BioAssay (NCI)
The panel holds about 79,000 compounds, 15% with a hit somewhere; the sample as a whole holds those more often. A number with no mark means an inactive call. Rule as the data show it: active = growth inhibition above about 70%; inactive = the rest.

Assay: NCI Yeast Anticancer Drug Screen. Data for the rad50 strain (AID 155);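 also: 0% = growth of vehicle-only cultures of the same strain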
Conditions: S. cerevisiae rad50 strain growth inhibition; at 50.0 µM; active compounds read high
Procedure, shortened: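 Cells are treated with compound, grown, and their growth is then scored against vehicle-only cultures of the same repair-deficient yeast strain.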

| Compound | growth inhibition [%] |
| --- | --- |
| CCOC(=O)C(CCC#N)(CCC#N)C(=O)OCC | 39.5 |
| CCOC(=O)/C(C)=C\c1ccc(OC)c(OC)c1 | -2.15 |
| CCc1ccccc1C(=O)N(CC)CC | -14.8 |
| ON1CCCC1 | -1.35 |
| NC(=S)N/N=C/c1ccc(OC(=O)COc2ccc(Cl)cc2)cn1 | 5.65 |
| CC(C)(C)NCCC(O)c1cc(C(F)(F)F)nc2c(C(F)(F)F)cccc12 (configuration not stated) | -4.3 |
| Nc1cc(N)ncn1 | -1.3 |
| CC1(C)CC(=O)C=C(N)C1 | 7.35 |
| CCNC(=O)OCCc1c2ccccc2nc2ccccc12 | 51.4 |
| C=CC(C)C(C)(C)O (configuration not stated) | -3.2 |
| Clc1ncnc2nc[nH]c12 | -1.9 |
| CC(C)Sc1ncnc2nc[nH]c12 | 2.4 |
| CC(=O)OCC1CCC(COC(C)=O)CC1 (configuration not stated) | 9.75 |
| O=C1C=C[C@H](O)[C@@]2(CO)O[C@@H]12 | 5.85 |
| C/C(=N\O)c1ccccn1 | -7.6 |
| COc1ccc(C2CCCCC2=O)cc1 (configuration not stated) | -17.2 |
| O=Cc1c(O)c2ccccc2[nH]c1=O | -0.95 |
| O=C(O)CCCCCNC(=O)OCc1ccccc1 | 17.7 |
| CCCCOC(=O)c1ccccc1O | 9.35 |

| Compound | growth inhibition [%] |
| --- | --- |
| Cc1cc(C(=O)c2ccccc2)cc(C)c1O | 12.2 |
| C#CC(O)c1ccccc1 (configuration not stated) | -2.4 |
| CCOC(=O)c1c(C)[nH]c(C)c1C=O | 16.6 |
| Nc1ncnc2c1ncn2C1OC(CO)C2OC21 (configuration not stated) | -12.6 |
| CC(=O)N(C)N=Nc1ccc(C)cc1 | 3.7 |
| COc1cccc(C(=O)NNC(=O)c2cccc3ccccc23)c1 | -47.2 |
| COc1cc(C(=O)O)c(O)c(C(C)(C)C)c1 | 19.4 |
| COc1cc2c(c(OC)c1OC)-c1ccc(SC)c(=O)cc1[C@@H](NC1OC(CO)C(O)C(O)C1O)CC2 (some centres not stated) | -10.6 |
| CC(=O)[C@@]1(O)CC[C@H]2[C@@H]3CC[C@@H]4CC(=O)CC[C@]4(C)[C@H]3[C@@H](O)C[C@@]21C | -19.9 |
| O=C1C=C(c2ccccc2)C(O)(c2ccccc2)C1 (configuration not stated) | 15.1 |
| COc1nc(Nc2cccc(C(F)(F)F)c2)nc(OC)n1 | 8.5 |
| CC(C)NC(=O)OCc1c(COC(=O)NC(C)C)c(-c2ccc(Cl)cc2)n2c1CCC2 | -29.6 |
| C(=C\c1ccncc1)/c1ccncc1 | 27.9 |
| NNC(=O)c1ccccc1N | -1.8 |
| CC12CCC3c4ccc(O)cc4CCC3C1CCC2=O (configuration not stated) | 26.2 |
| NNC(=O)CCCCl | -10.5 |
| Cc1cccc(C)c1NC(=S)/N=C\c1c(O)[nH]c(=O)[nH]c1=O | -67 |
| O=C(CCl)Oc1ccc([N+](=O)[O-])cc1 | 20.8 |
